The full list was thinned out, with hits kept by preference.
AmpC inh detg – qHTS Inhibitors of AmpC Beta-Lactamase (assay with detergent); P00811; AmpC hydrolysis of nitrocefin, absorbance 480 nm, 0.01% Triton; Potency, µM (titrated, usually from 114 µM), inactives show top-dose activity change, negative = inhibition, actives largely listed as inhibitors; actives 0.041% (n = 370,000);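 further: potency means the concentration at half of the fitted maximal effect; 0% = no-compound wells and -100% = no-enzyme wells; nearly all actives have a fitted effect of over 25% in size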
Target sequence (P00811 whole entry, looked up): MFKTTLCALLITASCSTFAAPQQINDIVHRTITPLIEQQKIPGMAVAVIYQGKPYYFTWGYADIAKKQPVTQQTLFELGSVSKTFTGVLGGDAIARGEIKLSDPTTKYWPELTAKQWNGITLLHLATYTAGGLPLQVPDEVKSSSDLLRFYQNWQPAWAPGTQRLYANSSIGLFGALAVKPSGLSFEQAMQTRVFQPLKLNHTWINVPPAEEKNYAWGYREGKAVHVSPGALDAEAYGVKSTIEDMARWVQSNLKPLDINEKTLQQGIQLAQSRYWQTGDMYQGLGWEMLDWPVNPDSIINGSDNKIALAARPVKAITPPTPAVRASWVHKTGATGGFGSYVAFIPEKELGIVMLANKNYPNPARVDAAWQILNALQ
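AmpC (5.3 nM in the dispensed reagent) in 20 mM phosphate pH 7.0 with 0.01% (detergent screen) or 0.0001% Triton X-100 was preincubated with compounds for 15 min at room temperature. Nitrocefin was then added from an 800 uM solution, and hydrolysis was followed at 480 nm.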
SARS PLP yeast – qHTS of Yeast-based Assay for SARS-CoV PLP; S. cerevisiae expressing SARS-CoV PLpro, growth rescue; actives 0.19% (n = 330,000); AID 485353, 2010; Potency, µM (series often up to 32.9 µM), for inactives: at the top dose activity, positive = growth rescue, hits mostly activators; calls by dose curve; further: potency means the concentration at half of the fitted maximal effect; 0% is about no effect; nearly all actives have a fitted effect of over 55% in size
AmpC inh no detg – qHTS Inhibitors of AmpC Beta-Lactamase (assay without detergent); actives 0.52% (n = 330,000); Potency, µM (titrated, usually from 57.1 µM), without a hit: at the highest dose activity change, negative = inhibition, actives largely listed as inhibitors; P00811; AmpC nitrocefin hydrolysis, absorbance 480 nm, 0.0001% Triton; AID 485341, 2010;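 further: potency means the concentration at half of the fitted maximal effect; plate controls were no compound for no effect and no enzyme for full effect; nearly all actives have a fitted effect of over 20% in size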
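20 mM phosphate pH 7.0 + 0.01% (detergent screen) or 0.0001% Triton X-100; 5.3 nM AmpC reagent; cpd preinc 15 min RT; nitrocefin (800 uM stock) to start; A480 q20 s × 4 min; Activity was normalised to no-enzyme and no-compound control wells.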
Cycloheximide cs – Cycloheximide Counterscreen for Small Molecule Inhibitors of Shiga Toxin. actives 12% (n = 300,000). cell reporter, cycloheximide protein synthesis inhibition counterscreen. max response, %. AID 2314, 2010; in the data active means max response mostly above about 13%, no sharp cut-off; inactive means mostly below about 14%; further: read at 38.3 µM for the half of the compounds with a filed dose; 0% is about no effect
AMA1-RON2 inh – qHTS for Inhibitors of AMA1-RON; Towards Development of Antimalarial Drug Lead: Primary Screen; Plasmodium falciparum AMA1 (3D7) - RON2 peptide interaction; AlphaScreen AMA1-biotinylated RON2 peptide binding; Potency, µM (top dose mostly 58.2 µM), for inactives: at the highest dose activity change, negative = inhibition, usual class: inhibitors; actives 0.2% (n = 360,000);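 further: potency means the concentration at half of the fitted maximal effect; 0% = vehicle wells and -100% = peptide control; nearly all actives have a fitted effect of over 45% in size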
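AMA1 (3D7) with his tag at 25 nM final met compounds first, then biotinylated RON2 peptide at 25 nM; detection used donor plus acceptor beads, 10 µg/mL apiece, read by AlphaScreen after 30 min at room temperature.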
Shiga inhibitor – A qHTS for Small Molecule Inhibitors of Shiga Toxin | Vero cells, Shiga toxin protein synthesis inhibition reporter | inhibition, % at 38.7 µM | actives 9.2% (n = 290,000) | AID 2315, 2010; in the data active means inhibition mostly above about 28%, no sharp cut-off; inactive means mostly below about 43%; further: 0% is about no effect
* hit, by the source's call. Unless noted, the call rests on the fitted dose curve; in most records, active means well fitted curve in the direction sought with a large enough effect; inconclusive means small, poorly fitted or top-dose-only effect, or another doubt; inactive means no such curve, though single readings can be large; an effect the other way counts as inactive or inconclusive.

O=C1C2C3C=CC(C4CC34)C2C(=O)N1/N=C/c1ccc(-c2ccc(Cl)cc2[N+](=O)[O-])o1 (stereo not given) was read as AmpC inh detg inconclusive, SARS PLP yeast 10%, AmpC inh no detg -28%, Cycloheximide cs -2, AMA1-RON2 inh inconclusive and Shiga inhibitor -5.
Screening CCOc1ccc(CC(=O)N/N=C(\C)c2cccnc2)cc1OCC returned AmpC inh detg inconclusive, SARS PLP yeast -4%, AmpC inh no detg -13%, Cycloheximide cs -3, AMA1-RON2 inh 52% and Shiga inhibitor -7.
NC(N)=NN=Cc1ccnc2ccccc12 was read as AMA1-RON2 inh -4%.
Screening CC(=O)O[C@H]1CC[C@@]2(C)C(=CC[C@@H]3[C@@H]2CC[C@]2(C)C(=O)CC[C@@H]32)C1 returned AmpC inh detg 0%, AmpC inh no detg -5% and AMA1-RON2 inh -6%.
For O=C(c1ccccc1)c1ccc(-c2ccc(O)cc2)cc1 the results were AmpC inh detg 1%, SARS PLP yeast -4%, AmpC inh no detg -49%, Cycloheximide cs 40*, AMA1-RON2 inh 26% and Shiga inhibitor 68*.
Screening Clc1ccc(-c2nnc(N3CCOCC3)o2)cc1 returned AmpC inh detg -7%, SARS PLP yeast -1%, AmpC inh no detg -5%, Cycloheximide cs 31*, AMA1-RON2 inh -3% and Shiga inhibitor 90*.
Cc1ccc(C(C)C)c(OCC(=O)NNC2=CC(=O)CC(C)(C)C2)c1 was read as AmpC inh detg -6%, SARS PLP yeast 0%, AmpC inh no detg 34%, Cycloheximide cs -2, AMA1-RON2 inh 9% and Shiga inhibitor 32.
O=C(Nc1nc(-c2ccccn2)cs1)C1CC1 was read as AmpC inh detg inconclusive, SARS PLP yeast inconclusive, AmpC inh no detg -8%, Cycloheximide cs 32*, AMA1-RON2 inh 31% and Shiga inhibitor 43*.
`CCOc1ccc(Br)cc1CNc1ccc2c(c1)OCCO2` gave AmpC inh detg -14%, SARS PLP yeast -1%, AmpC inh no detg -43%, Cycloheximide cs 23*, AMA1-RON2 inh 32µM* and Shiga inhibitor 43.
Cc1cc(C)nc(/N=C(\N)N2CCc3ccccc32)n1 was read as AmpC inh detg -2%, SARS PLP yeast 1%, AmpC inh no detg -8%, Cycloheximide cs 33*, AMA1-RON2 inh 0% and Shiga inhibitor 88*.
`COc1ccc(-n2ncc3c2CC(C)(C)CC3NC(=O)c2ccoc2C)cc1` (stereo not given) gave AmpC inh detg -1%, AmpC inh no detg 32%, Cycloheximide cs 17*, AMA1-RON2 inh -2% and Shiga inhibitor 15.
`CN(C(=O)c1cccc(NC(=O)Cc2ccc(NC(=O)C3CCCN(C(=O)C4CCCCC4)C3)cc2)c1)C1CC1` (stereo not given) gave AMA1-RON2 inh -3%.
O=C1CC(C(=O)Nc2ccc(C(=O)N3CCOCC3)cc2)C2(CCCCC2)O1 (stereo not given) was read as AmpC inh detg 3%, SARS PLP yeast 1%, AmpC inh no detg 5µM*, Cycloheximide cs -5, AMA1-RON2 inh -2% and Shiga inhibitor -7.
c1ccc(-c2csc(NC3CCCCC3)n2)cc1 was read as AmpC inh detg -2%, SARS PLP yeast -3%, AmpC inh no detg -39%, Cycloheximide cs 56*, AMA1-RON2 inh -25% and Shiga inhibitor 148*.

From PubChem BioAssay
